Source: ChEMBL document CHEMBL3988442, “University of Dundee, Small-Polar-MMV Screening Library” (2021)
For part of these data: Entries with a potency or affinity are not part of this list.

Experiments:
Design in all cases: scale not given: direction of the effect not stated beside the values
[1] = target: Protein translocase subunit SecA (Escherichia coli (strain K12)) (UniProt P10408); test: Assay to Identify E. coli SecA ATPase Inhibitors; type: functional; conditions: 30 µM
[2] = target: T1, Ubiquitin-activating enzyme e1, putative (Leishmania donovani (strain BPK282A1)) (UniProt E9BSI1); test: Leishmania donovani Ubiquitin Activating Enzyme (LdE1); type: functional; conditions: 30 µM
T1 sequence (whole entry): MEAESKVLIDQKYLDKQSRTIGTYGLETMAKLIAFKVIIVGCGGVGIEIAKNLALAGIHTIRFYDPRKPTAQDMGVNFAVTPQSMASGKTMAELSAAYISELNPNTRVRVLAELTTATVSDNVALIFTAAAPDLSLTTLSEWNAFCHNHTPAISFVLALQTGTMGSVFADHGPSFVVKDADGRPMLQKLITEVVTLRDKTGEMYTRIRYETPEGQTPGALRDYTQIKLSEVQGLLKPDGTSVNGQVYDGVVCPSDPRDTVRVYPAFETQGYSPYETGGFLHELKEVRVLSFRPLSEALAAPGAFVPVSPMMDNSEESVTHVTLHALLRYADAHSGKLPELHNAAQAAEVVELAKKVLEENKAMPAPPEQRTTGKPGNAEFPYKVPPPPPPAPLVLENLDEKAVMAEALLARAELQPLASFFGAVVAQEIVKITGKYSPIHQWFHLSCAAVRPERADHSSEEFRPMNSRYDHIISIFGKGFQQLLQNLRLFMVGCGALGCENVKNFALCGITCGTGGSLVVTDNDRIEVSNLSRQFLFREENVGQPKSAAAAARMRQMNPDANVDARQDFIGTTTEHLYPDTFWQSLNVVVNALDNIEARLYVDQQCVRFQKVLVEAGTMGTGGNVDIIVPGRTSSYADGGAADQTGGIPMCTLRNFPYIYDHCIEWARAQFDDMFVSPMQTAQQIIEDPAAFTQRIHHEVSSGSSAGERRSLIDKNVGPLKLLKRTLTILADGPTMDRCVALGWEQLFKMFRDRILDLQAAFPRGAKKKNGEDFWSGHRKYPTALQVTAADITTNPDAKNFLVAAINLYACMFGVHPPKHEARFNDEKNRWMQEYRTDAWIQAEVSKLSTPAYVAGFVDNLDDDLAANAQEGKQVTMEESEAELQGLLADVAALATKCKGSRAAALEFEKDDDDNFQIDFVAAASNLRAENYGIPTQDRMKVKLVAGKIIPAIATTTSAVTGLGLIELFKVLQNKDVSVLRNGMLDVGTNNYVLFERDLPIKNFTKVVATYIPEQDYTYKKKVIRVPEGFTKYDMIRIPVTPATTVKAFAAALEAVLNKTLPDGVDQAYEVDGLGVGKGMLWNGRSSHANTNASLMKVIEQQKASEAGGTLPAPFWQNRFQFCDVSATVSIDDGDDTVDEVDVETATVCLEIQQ

[3] = target: T2, Aspartate--tRNA(Asp/Asn) ligase (Mycobacterium tuberculosis (strain ATCC 25618 / H37Rv)) (UniProt P9WFW3); test: Assay for Asp RNA synthetase-1 from Mycobacterium tuberculosis; type: functional; conditions: 30 µM; further: in the data most compounds retested in dose-response had high values
T2 sequence (whole entry): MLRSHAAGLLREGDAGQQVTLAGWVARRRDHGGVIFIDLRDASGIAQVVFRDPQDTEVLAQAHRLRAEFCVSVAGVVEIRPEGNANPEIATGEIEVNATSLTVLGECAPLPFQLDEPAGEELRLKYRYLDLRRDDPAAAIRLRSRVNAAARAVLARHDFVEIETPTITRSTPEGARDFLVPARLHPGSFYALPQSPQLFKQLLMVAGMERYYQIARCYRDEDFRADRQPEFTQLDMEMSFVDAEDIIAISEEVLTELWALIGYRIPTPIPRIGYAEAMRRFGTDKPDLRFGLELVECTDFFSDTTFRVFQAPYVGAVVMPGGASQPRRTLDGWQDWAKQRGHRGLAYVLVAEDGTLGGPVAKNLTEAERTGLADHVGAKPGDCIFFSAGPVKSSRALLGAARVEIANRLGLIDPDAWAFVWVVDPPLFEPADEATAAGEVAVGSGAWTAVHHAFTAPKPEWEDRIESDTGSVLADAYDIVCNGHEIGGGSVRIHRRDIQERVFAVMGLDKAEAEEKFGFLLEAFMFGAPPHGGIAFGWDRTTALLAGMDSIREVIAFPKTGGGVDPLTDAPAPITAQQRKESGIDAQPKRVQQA

[4] = target: Sialic acid-binding Ig-like lectin 9 (Homo sapiens) (UniProt Q9Y336); test: Hs-Siglec9 ALPHAscreen SOP 20170721; conditions: 10 µM
Sialic acid-binding Ig-like lectin 9 (Homo sapiens), sequence (Q9Y336 whole entry): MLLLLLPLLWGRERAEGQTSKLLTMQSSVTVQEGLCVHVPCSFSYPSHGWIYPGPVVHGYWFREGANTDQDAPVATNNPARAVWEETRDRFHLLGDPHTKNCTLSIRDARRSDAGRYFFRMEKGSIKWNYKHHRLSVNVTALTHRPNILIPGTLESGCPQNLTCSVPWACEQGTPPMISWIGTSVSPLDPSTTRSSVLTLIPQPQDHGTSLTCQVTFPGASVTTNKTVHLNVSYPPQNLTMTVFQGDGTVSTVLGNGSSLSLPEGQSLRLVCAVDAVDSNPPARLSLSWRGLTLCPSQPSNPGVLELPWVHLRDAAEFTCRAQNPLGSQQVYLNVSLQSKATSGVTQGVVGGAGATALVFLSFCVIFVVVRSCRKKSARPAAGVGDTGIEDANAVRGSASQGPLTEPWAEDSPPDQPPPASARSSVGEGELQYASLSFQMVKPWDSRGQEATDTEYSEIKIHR

Trypanosoma cruzi = test: Trypanosoma cruzi phosphomannomutase and mannose-1-phosphate guanylyltransferase assay; type: functional; conditions: 10 µM
[5] = target: T3, Arginase-2, mitochondrial (Homo sapiens) (UniProt P78540); test: in vitro enzyme assay to detect the production of urea directly proportional to the activity of Arginase II; type: functional; conditions: 33.3 µM; further: in the data most compounds retested in dose-response had high values
T3 sequence (whole entry): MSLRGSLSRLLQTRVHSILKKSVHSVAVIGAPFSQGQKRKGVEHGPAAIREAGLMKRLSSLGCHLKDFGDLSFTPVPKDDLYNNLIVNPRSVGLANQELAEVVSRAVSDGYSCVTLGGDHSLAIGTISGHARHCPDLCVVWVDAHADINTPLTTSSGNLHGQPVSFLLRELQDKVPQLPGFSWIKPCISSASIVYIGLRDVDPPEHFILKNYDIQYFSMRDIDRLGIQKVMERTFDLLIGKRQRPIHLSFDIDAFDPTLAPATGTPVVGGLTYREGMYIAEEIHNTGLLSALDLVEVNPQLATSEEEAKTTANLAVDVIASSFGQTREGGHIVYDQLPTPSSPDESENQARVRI

[6] = target: T4, Proteasome subunit beta (Trypanosoma cruzi) (UniProt O96673); test: Trypanosoma cruzi proteasome chymotrypsin-like activity (TcProtChymo) assay.; further: in the data most compounds retested in dose-response had high values; type: functional; conditions: 9.37 µM
T4 sequence (whole entry): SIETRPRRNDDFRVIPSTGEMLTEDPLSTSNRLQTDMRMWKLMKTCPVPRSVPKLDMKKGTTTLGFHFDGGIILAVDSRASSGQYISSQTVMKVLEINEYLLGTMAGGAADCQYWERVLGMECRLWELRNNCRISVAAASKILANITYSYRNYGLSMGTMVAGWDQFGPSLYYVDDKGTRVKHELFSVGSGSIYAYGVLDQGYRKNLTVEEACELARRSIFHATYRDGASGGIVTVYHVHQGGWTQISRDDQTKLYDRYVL

Homo sapiens = species on record: Homo sapiens; test: To identify inhibition of the IFN signalling (Jak-Stat) pathway via expression of an eGFP reporter gene under the control of an IFN-stimulated response element (ISRE) containing MxA promoter.; type: functional; conditions: 30 µM
[7] = target: Shiga toxin 2 (Escherichia coli O157:H7) (UniProt P09385+P09386); test: E. coli 0.157:H7 Shiga Toxin SOP - stx2 screening assay; type: functional; conditions: 30 µM
[8] = target: T5, Tyrosyl-tRNA synthetase, putative (Trypanosoma cruzi (strain CL Brener)) (UniProt Q4DSP6); test: Trypanosoma cruzi tyrosyl tRNA synthetase (TcYRS) _High Tyrosine SOP; type: functional; conditions: 30 µM; further: in the data most compounds retested in dose-response had high values
T5 sequence (whole entry): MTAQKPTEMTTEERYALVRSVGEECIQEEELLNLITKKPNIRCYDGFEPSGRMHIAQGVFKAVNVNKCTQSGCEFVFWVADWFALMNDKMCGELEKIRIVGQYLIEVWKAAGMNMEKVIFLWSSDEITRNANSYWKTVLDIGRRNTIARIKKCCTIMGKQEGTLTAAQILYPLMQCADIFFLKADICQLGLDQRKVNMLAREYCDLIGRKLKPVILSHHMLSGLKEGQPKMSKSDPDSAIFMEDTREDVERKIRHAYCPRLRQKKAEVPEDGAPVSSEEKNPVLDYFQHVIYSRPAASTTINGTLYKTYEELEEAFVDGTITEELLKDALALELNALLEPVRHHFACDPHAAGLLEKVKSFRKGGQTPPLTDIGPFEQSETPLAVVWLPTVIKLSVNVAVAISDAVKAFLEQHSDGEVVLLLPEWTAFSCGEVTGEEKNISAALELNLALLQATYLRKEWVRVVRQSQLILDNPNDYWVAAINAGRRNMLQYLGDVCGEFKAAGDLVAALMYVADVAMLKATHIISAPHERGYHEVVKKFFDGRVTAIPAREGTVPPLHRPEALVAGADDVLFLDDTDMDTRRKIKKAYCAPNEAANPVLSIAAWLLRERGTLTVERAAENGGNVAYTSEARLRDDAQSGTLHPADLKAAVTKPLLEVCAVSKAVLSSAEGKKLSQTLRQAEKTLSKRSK

[9] = target: T5, Tyrosyl-tRNA synthetase, putative (Trypanosoma cruzi (strain CL Brener)); test: Trypanosoma cruzi tyrosyl tRNA synthetase (TcYRS) SOP; type: functional; conditions: 30 µM
[10] = target: Chromo domain-containing protein 1 (Saccharomyces cerevisiae (strain ATCC 204508 / S288c) (Baker's yeast)) (UniProt P32657); test: ScCHD-1 Enzyme Inhibition Assay; type: functional; conditions: 30 µM; further: in the data most compounds retested in dose-response had high values
Chromo domain-containing protein 1 (Saccharomyces cerevisiae (strain ATCC 204508 / S288c) (Baker's yeast)), sequence (P32657 whole entry, the tested form may be a part): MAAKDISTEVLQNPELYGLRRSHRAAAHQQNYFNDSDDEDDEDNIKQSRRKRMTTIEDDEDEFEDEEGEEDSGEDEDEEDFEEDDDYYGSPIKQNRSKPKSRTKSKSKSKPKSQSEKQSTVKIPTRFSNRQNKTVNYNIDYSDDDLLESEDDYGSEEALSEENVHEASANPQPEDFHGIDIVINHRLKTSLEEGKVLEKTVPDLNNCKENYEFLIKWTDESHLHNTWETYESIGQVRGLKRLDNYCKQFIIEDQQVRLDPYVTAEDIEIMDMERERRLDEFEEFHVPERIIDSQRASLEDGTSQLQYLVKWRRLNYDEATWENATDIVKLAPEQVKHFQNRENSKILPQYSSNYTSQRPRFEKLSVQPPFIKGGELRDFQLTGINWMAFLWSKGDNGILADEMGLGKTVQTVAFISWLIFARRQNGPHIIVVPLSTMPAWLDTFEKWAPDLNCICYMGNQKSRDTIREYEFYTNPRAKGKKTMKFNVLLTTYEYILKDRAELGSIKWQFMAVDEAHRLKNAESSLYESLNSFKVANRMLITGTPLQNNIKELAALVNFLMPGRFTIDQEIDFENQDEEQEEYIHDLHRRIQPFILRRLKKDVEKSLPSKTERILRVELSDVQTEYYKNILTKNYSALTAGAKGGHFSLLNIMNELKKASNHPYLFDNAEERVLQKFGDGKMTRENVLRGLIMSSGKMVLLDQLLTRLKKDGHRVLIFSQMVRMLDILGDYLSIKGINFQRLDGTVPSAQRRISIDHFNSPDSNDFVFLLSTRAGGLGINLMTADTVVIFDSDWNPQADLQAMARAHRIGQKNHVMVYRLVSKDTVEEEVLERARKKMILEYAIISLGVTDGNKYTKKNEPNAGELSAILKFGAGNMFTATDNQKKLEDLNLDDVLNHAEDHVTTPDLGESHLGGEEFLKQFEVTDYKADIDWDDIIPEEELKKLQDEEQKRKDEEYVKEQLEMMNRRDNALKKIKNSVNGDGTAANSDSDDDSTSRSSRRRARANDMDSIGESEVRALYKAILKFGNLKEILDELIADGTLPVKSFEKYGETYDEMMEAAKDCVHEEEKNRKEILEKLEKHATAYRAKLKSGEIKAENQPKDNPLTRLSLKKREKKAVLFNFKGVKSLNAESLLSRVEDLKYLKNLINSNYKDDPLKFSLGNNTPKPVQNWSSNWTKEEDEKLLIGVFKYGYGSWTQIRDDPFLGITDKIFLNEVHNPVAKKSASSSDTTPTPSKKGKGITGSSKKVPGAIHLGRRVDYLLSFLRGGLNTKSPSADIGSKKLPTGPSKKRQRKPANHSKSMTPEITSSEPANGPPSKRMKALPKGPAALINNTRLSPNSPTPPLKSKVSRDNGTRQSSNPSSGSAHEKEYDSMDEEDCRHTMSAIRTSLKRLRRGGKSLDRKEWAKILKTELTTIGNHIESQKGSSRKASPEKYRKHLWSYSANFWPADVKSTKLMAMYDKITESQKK

Protein translocase subunit SecA (Escherichia coli (strain K12)), sequence (P10408 whole entry): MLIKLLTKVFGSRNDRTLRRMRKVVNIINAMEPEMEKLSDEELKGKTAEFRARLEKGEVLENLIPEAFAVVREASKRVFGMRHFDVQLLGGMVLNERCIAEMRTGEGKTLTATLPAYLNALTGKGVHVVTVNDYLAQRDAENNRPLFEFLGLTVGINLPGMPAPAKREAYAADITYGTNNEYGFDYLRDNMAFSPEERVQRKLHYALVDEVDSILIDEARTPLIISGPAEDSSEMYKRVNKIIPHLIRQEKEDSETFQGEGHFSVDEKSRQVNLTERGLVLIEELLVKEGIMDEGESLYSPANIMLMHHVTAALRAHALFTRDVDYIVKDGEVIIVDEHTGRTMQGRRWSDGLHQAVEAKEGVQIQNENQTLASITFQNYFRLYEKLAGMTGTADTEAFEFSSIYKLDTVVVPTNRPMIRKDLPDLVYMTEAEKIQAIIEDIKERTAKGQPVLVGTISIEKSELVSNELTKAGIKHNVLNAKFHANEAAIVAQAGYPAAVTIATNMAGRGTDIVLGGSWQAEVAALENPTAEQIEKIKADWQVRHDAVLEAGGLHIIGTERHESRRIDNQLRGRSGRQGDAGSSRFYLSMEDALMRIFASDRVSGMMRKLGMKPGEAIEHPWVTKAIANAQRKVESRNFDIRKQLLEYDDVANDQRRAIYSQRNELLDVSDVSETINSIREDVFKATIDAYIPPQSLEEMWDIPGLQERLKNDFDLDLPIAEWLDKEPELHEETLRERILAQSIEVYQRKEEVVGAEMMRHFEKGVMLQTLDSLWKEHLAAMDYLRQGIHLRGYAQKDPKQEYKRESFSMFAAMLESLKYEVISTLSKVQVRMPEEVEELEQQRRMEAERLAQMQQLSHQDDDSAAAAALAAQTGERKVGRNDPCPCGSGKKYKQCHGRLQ

SMILES | Percent Effect [1] [%] | Percent Effect [2] [%] | Percent Effect [3] [%] | Percent Effect [4] [%] | Percent Effect (Trypanosoma cruzi) [%] | Percent Effect [5] [%] | Percent Effect [6] [%] | Percent Effect (Homo sapiens) [%] | Percent Effect [7] [%] | Percent Effect [8] [%] | Percent Effect [9] [%] | Percent Effect [10] [%]
CC(C)(C)n1cc(C(=O)NCCCn2ccnc2)c2cccnc21 | 3.93 | 17.3 | 6.13 | -8.62 | 4.73 | 1.77 | 19.1 | 29.9 | -3.75 | 2.12 | 15 | -24.1
COc1ccc(C(=O)C2CCCN(Cc3ccncc3)C2)c(OC)c1 (stereo not drawn) | -6.33 | 5.41 | -0.276 | 12.6 | 5.33 | 15 | 5.31 | 10.7 | 11 | 5.85 | 12.2 | 83.7
Cc1cccc(CN2C(=O)C[C@H]3[C@@H]2CCN3CC2CC2)n1 | -1.8 | -22.1 | 3.32 | 2.35 | 0.563 | 1.83 | 12.3 | -5.79 | 4.71 | 12.6 | 12.5 | -5.44
COCCNC(=O)c1cn(C(C)(C)C)c2ncccc12 | 107 | 6.67 | 2.31 | -7.99 | 0.197 | 6.2 | 11 | 3.2 | 4 | 0 | 10 | -17.6
